# Many of the other results were omitted from the sample, so hits are more common in it than they were.
# Dicer inh = human Dicer pre-microRNA cleavage inhibition; Q9UPY3; cat-ELCCA pre-miR-21 Dicer processing, chemiluminescence; active compounds read high; z-score at 25 µM; 47,000 tested, 6% active; in the data active = z-score above about 3, passing the limit was not always enough;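 also: plate controls were vehicle for no effect and no enzyme for full effect; higher signal means more uncleaved substrate so more Dicer inhibition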
# An asterisk follows results filed as active.
SMILES,Dicer inh
O=C(NCc1ccccc1)N1c2ccccc2Sc2ccccc21,-0.87
COC(=O)c1cc(S(=O)(=O)N2CCCC2)oc1C,-1
CC(=O)Nc1ccc(NS(=O)(=O)c2ccc(C)cc2)cc1[N+](=O)[O-],-0.02
CC(=O)O[C@@H]1C(=O)c2ccccc2O[C@H]1c1ccccc1,0.19
Cc1cc(NC(=O)Cc2nn(C)c(=O)c3ccccc23)no1,0.19
O=C(NC(=S)Nc1ncn[nH]1)c1ccccc1,-0.39
COc1ccccc1N1CCN(S(=O)(=O)c2ccc3[nH]c(=O)[nH]c3c2)CC1,3*
CSC(=Nc1c(C)cccc1C)N(C)C,-0.41
O=C(N/N=C/c1ccc(Cl)c(Cl)c1)N/N=C/c1ccc(Cl)c(Cl)c1,-2.8
C=CCn1c(-c2nonc2NC(=O)CC)nc2ccccc21,-2
Cc1cc(C)c2c(c1C#N)CC(C)(C)C2=O,0.1
Cc1ccc(Cl)c(NC2=CC(=O)CC(C)(C)C2)c1,-1.3
COc1ccc(C2=Nc3ccccc3SC(c3cccc(O)c3)C2)c(O)c1 (stereo not drawn),-0.77
CN1Cc2sccc2C(c2ccc(O)c(O)c2)C1 (stereo not drawn),4.8*
O=C1C2C3c4ccccc4C(C(=O)O)(c4ccccc43)C2C(=O)N1Cc1ccccc1 (stereo not drawn),1.6
COc1ccc(CCN2C(=O)CSC2=Nc2ccc(Cl)cc2C)cc1OC,2.3
COc1ccc(/C=C/C(=O)Nc2ccccc2C(O)(Cc2ccccc2)c2ccccc2)cc1 (stereo not drawn),-0.56
CCOC(=O)c1c(C)oc2ccc(OCc3cccc(Br)c3)cc12,0.01
Cn1nnnc1SCCNCc1cccc(OCc2ccc(F)cc2)c1,1.1
C=CCN1C(=O)C2(/C(=C(/O)c3ccc(OC)cc3)C(=O)C(=O)N2CCOC)c2ccccc21 (stereo not drawn),1.3
COC(=O)CN(C#N)c1nc(C)cc(C)n1,6.7*
Clc1ccccc1-c1nn2c(-c3ccccc3)nnc2s1,0.86
CCOC(=O)c1c(O)c(O)c(C(=O)OCC)n1-c1ccccc1,-0.94
COc1ccc(C2Nc3c(C)cc(C)cc3-c3cc(C)nn32)cc1O (stereo not drawn),4.3*
Cc1c(C#N)c2nc3ccccc3n2c(=O)/c1=C/NNC(N)=S,1.5
SMILES,Dicer inh
Cc1nc2c(=O)n(-c3ccc(F)cc3F)nc(C)c2s1,3.2*
CC(C)(C)S(=O)(=O)/C(C#N)=C/N1CCC(n2cccc2)CC1,-1.5
COc1ccc(-c2cc3nccc(-c4cc(C)ccc4O)n3n2)cc1,2.9
COc1ccc(C2SCCN2S(=O)(=O)c2ccc(F)cc2)cc1 (stereo not drawn),1.1
O=C1C=C(NC2Cc3ccccc3C2)CC(c2cccc(Cl)c2)C1 (stereo not drawn),-0.95
CCN1CCN(c2nc3c(c(=O)[nH]c(=O)n3C)n2C(C)C)CC1,0.51
N#CCC(=O)NNC(=S)Nc1ccc(F)cc1,3.3*
c1ccc(C2CCCC(c3ccccc3)S2)cc1 (stereo not drawn),4.8*
CCOC(=O)C(=CNc1csc(C)c1C(=O)OC)C(=O)OCC,-0.33
CC(C)(C)C(=O)OCc1nc(-c2cc(-c3ccc(Cl)c(Cl)c3)no2)cs1,-0.46
COc1oc(-c2cccc(C)c2)nc1C(F)(F)F,3.6*
COC(=O)c1sc(N2CCCC2)c(S(=O)(=O)C(C)C)c1N,-0.38
NC(=O)Cn1c(CSc2nc3ccccc3n2Cc2ccccc2)nc2ccccc21,4.2*
O=S(=O)(Nc1ccccc1Cl)c1ccc(F)cc1,-0.45
CC1=C(C(=O)OCC2CCCO2)C(c2ccccc2Br)C2=C(CC(C)(C)CC2=O)N1 (stereo not drawn),0.33
N/C(=N/S(=O)(=O)c1ccc(Cl)c(Cl)c1)c1ccc(Cl)cc1,4.5*
CCC(CO)NC(=S)Nc1c(Cl)cccc1Cl (stereo not drawn),0.72
Cc1ccc(O)c(C2=NN3C(C2)c2cc(Br)ccc2OC3c2ccncc2)c1 (stereo not drawn),0.98
CC(C)(C)C(=O)c1cn(CCOc2ccc(F)cc2)c2ccccc12,0.07
O=[N+]([O-])C1=Cc2c(ccc3ccccc23)OC1c1ccccc1 (stereo not drawn),-1.5
CCOC(=O)c1ccc2c(c1)[C@@H]1C=CC[C@@H]1[C@H](c1cccc(OC)c1OC)N2,0.9
COc1ccc(-c2noc(-c3ccc(OC)cc3OC)n2)cc1,-0.75
CCCCOC(=O)C1=C(C)NC2=C(C(=O)CCC2)C1c1ccc2c(c1)OCO2 (stereo not drawn),-0.43
COc1ccc(C2CC(=O)C3=C(C2)Nc2ccccc2NC3c2cccc3ccccc23)cc1OC (stereo not drawn),5.4*
O=S(=O)(CCC1CCCC/C1=N/O)c1ccc(Cl)cc1 (stereo not drawn),-0.2
SMILES,Dicer inh
Cc1ccc(OCCn2c(SCCO)nc3ccccc32)cc1,0.65
COc1cc(/C=N/NC(=S)NC2CC3C=CC2C3)ccc1C (stereo not drawn),2.5
O=C(Nc1ccc(OC(=O)N2CCOCC2)cc1)N1CCOCC1,-0.43
CCOC(=O)CCC(=O)Nc1sc2c(c1C(=O)OCC)CCCC2,1.5
CCS(=O)(=O)c1ccc(N2CCC(NC3CC(=O)N(c4ccc(F)cc4)C3=O)CC2)cc1 (stereo not drawn),0.58
CN(C)N1C(=O)c2cccc3cc([N+](=O)[O-])cc(c23)C1=O,-4.3
CSc1ccc([N+](=O)[O-])cc1-c1ccn[nH]1,0.1
CN1C2CCC1CC(NC(=O)CS(=O)(=O)c1ccc(F)cc1F)C2 (stereo not drawn),0.46
CC(C)(C)c1ccc(N2C(=N)SCC2=O)cc1,0.2
CCCN1C(=O)C2(/C(=C(/O)c3ccccc3)C(=O)C(=O)N2CCN2CCOCC2)c2ccccc21 (stereo not drawn),4.7*
Cc1ccc(S(=O)(=O)CCSc2nccc(-c3cccs3)n2)cc1,-2.1
CC(NC(=O)OC(C)(C)C)C(=O)NCc1ccccc1 (stereo not drawn),-0.32
CC1ON(c2ccc(Br)cc2)C(=O)NC1=O (stereo not drawn),2.5
CCOc1cc(C2C(C#N)=C(N)Oc3c2c(C)nn3-c2ccccc2)ccc1O (stereo not drawn),-7.3
CS(=O)(=N/C=C(\C#N)S(=O)(=O)c1ccc(C(F)(F)F)cn1)c1ccc(Cl)cc1 (stereo not drawn),-0.13
O=C1CSC(=Nc2ccc(F)c(Cl)c2)N1c1ccc(F)c(Cl)c1,19
O=C1Nc2ccc(Br)cc2/C1=C\C(=O)c1cccc([N+](=O)[O-])c1,0.02
O=C(NNc1c(Cl)cc(Cl)cc1Cl)NC(=O)c1ccccc1Cl,0.39
O=C(c1ccco1)c1coc2ccc(O)cc12,5.5*
c1ccc(-c2ccc(C3Nc4cccc5cccc(c45)N3)cc2)cc1,3.2*
c1ccc(Sc2nc(-c3ccccc3)ns2)cc1,-0.13
CC(C)(C)NS(=O)(=O)c1ccc2c(c1)oc(=O)c1cc(S(=O)(=O)NC(C)(C)C)ccc12,-0.8
O=C(Nc1cccnc1)c1cc2nc(-c3ccc(Cl)cc3)cc(C(F)(F)F)n2n1,-2.2
COc1ccc(N2C(=O)CC(Nc3ccc(Cl)cc3)C2=O)cc1 (stereo not drawn),-0.82
Cc1ccc(S(=O)(=O)N(CC(O)Cn2nnc3ccccc32)c2ccccc2)cc1 (stereo not drawn),-0.69
O=C(CN1c2ccccc2Sc2ccccc21)NNC(=S)Nc1ccccc1,5.2*
COc1ccc(OC)c(C2SCCN2S(=O)(=O)c2ccccc2)c1 (stereo not drawn),2.2
CC(C)(C)S(=O)(=O)C/C(N)=N/OC(=O)c1ccc(Cl)cc1,1
CCc1c(C)nc(N2CCN(Cc3ccc4c(c3)OCO4)CC2)[nH]c1=O,3.9*
COc1ccc(NC2CC(=O)N(c3cccc4ccccc34)C2=O)cc1 (stereo not drawn),-0.63

# Bioassay records deposited in PubChem BioAssay by Center for Chemical Genomics, University of Michigan.
